This note sets out measurements from PubChem BioAssay (Tox21).

Experiment [1] can be described thus: qHTS assay to identify small molecule agonists of the androgen receptor (AR) signaling pathway in the presence of an antagonist - cell viability counter screen (AID 1259379). Note: nearly all actives have a fitted effect of over 25% in size. Note: potency is the fitted concentration of half-maximal effect. In outline:
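Cytotoxicity is assessed by CellTiter-Fluor in MDA-kb2 cells carrying an MMTV-driven luciferase reporter. Cells receive 3.0uM nilutamide plus compounds at 15 concentrations and incubate 16 hr at 37C without CO2 before fluorescence reading.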

Experiment [2] in a line: qHTS assay to identify small molecule agonists of the estrogen receptor beta (ER-beta) signaling pathway - cell viability counter screen (AID 1259380). Note: nearly all actives have a fitted effect of over 30% in size. Note: potency is the fitted concentration of half-maximal effect. In outline:
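Cytotoxicity is measured in parallel with the reporter screen: after 16 hr compound exposure at 37C and a 2 hr LiveBLAzer step, CellTiter-Glo is added to the same ER-beta-UAS-bla HEK293T wells and luminescence read after 30 min.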
(Quantitative high-throughput screening tests each substance at several concentrations.)

The target in experiment [3] is Androgen receptor (Homo sapiens) (UniProt P10275). As to the kind of experiment: qHTS assay to identify small molecule agonists of the androgen receptor (AR) signaling pathway in the presence of an antagonist (AID 1259381; calls by dose curve; note: nearly all actives have a fitted effect of over 15% in size). In outline:
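Agonist-mode confirmation screen: human MDA-kb2 cells stably expressing luciferase under an MMTV promoter bearing AR and GR response elements, co-treated with 3.0uM nilutamide (final). Luminescence measured after 16hr compound incubation.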

Experiment [4] can be described thus: qHTS assay to identify small molecule antagonists of the estrogen receptor beta (ER-beta) signaling pathway - cell viability counter screen (AID 1259382).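 Note: HEK293T cells carrying ER-beta-UAS-bla reporter stimulated with estradiol; series mostly up to about 92 µM; nearly all actives have a fitted effect of over 55% in size.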 Put shortly: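 Cytotoxicity counter screen multiplexed with the beta-lactamase antagonist assay: GripTite HEK293T ER-beta-bla cells were treated 16 hr with test chemicals in the presence of 1nM 17-beta-estradiol, and viability was measured by CellTiter-Glo.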

The target of experiment [5] is Estrogen receptor (Homo sapiens) (UniProt P03372). In words: qHTS assay to identify small molecule agonists of the estrogen receptor alpha (ER-alpha) signaling pathway in the presence of an antagonist (AID 1259383; calls by dose curve; note: nearly all actives have a fitted effect of over 15% in size; note: potency is the fitted concentration of half-maximal effect). Put shortly: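 Agonist-mode confirmation in the presence of the ER antagonist ICI-182,780 at 10.0nM final. Breast-derived VM7Luc4E2 reporter cells were exposed to compounds for 22hr, and ERE-driven luciferase was quantified by luminescence.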
Estrogen receptor (Homo sapiens), sequence (P03372 whole entry, looked up): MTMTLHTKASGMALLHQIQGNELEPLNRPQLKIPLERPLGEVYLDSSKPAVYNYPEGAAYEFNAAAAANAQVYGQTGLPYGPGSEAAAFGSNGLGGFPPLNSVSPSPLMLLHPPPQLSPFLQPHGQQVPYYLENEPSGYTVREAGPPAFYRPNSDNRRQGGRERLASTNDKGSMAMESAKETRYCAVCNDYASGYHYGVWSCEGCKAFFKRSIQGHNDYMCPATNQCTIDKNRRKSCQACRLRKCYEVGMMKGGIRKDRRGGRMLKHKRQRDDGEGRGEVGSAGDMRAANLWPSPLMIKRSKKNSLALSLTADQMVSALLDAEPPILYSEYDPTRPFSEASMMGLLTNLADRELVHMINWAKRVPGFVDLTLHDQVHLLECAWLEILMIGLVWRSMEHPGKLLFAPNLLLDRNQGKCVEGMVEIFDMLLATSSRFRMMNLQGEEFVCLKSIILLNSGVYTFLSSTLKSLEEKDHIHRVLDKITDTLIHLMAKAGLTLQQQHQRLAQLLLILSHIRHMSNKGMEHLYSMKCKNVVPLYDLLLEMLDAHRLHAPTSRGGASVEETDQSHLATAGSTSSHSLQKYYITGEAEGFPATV

Experiment [6] can be described thus: qHTS assay to identify small molecule agonists or antagonists of the thyroid stimulating hormone receptor (TSHR) signaling pathway - wild type cell line counter screen (AID 1259384; calls by dose curve). Put shortly: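 Wild-type HEK293 cells were plated 18 h at 37 C/5% CO2, pin-dosed with compound plus Ro20-1724 medium, held 30 min at room temperature, then given cAMP-d2 and anti-cAMP-cryptate; fluorescence was read after 1 h. Fifteen concentrations, triplicate.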

The target of experiment [7] is Thyrotropin receptor (Homo sapiens) (UniProt P16473). In words: qHTS assay to identify small molecule antagonists of the thyroid stimulating hormone receptor (TSHR) signaling pathway (AID 1259385; calls by dose curve; note: nearly all actives have a fitted effect of over 20% in size). In outline:
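TSHR-HEK293 cells were plated and held 18 h at 37C/5% CO2, then given compound plus Ro20-1724 and stimulated with TSH at 1.5 ng/mL final. After 30 min at room temperature, cAMP was detected with cAMP-d2/anti-cAMP-cryptate (1 h) by fluorescence.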

The nature of experiment [8]: qHTS assay to identify small molecule agonists of the estrogen receptor alpha (ER-alpha) signaling pathway in the presence of an antagonist - cell viability counter screen (AID 1259386).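 Note: cells exposed to compounds for 22 h at 37 °C before the viability read; nearly all actives have a fitted effect of over 30% in size.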 Note: potency is the fitted concentration of half-maximal effect. Put shortly:
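Cytotoxicity was measured in parallel with the ERE-luciferase agonist screen, in the same wells. The cells were VM7Luc4E2, which endogenously express ER-alpha, and treatment was with compounds plus 10.0nM ICI-182,780 for 22hr.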

Several values for one entry are separate records, joined by “and”; a condition that tells them apart may be missing. Equal values may be shown once. Records with an inconclusive call do not appear. The source holds several records for some structures; these can differ, active in one and inactive in another. Activity calls are given as the source filed them. Unless noted, calls come from the whole dose curve; as a rule, active = well fitted curve in the direction sought with a large enough effect in the repeat runs; inconclusive = weak or mixed curves; inactive = no such curve, though single readings can be large; an effect the other way counts as inactive or inconclusive.

Thyrotropin receptor (Homo sapiens), sequence (P16473 whole entry, looked up): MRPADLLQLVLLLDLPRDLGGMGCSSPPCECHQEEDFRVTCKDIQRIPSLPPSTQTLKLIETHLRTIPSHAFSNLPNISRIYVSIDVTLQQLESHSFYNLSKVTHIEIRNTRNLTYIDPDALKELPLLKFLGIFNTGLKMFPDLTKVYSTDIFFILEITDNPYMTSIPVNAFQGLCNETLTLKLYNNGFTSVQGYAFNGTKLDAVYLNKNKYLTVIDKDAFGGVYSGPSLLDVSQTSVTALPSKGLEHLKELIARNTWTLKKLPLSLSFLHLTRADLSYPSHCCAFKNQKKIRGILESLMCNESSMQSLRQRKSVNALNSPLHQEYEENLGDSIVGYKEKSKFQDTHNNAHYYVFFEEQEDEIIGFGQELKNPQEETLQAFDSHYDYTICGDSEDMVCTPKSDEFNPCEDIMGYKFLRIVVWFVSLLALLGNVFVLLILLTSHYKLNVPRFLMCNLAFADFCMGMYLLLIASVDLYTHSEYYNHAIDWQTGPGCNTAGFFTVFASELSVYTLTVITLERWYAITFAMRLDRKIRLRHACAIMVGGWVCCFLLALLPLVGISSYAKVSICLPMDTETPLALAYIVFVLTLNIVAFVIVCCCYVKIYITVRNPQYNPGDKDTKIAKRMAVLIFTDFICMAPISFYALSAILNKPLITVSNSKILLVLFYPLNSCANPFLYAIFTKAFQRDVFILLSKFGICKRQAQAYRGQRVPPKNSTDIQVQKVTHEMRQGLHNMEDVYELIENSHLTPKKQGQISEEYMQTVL
Androgen receptor (Homo sapiens), sequence (P10275 whole entry, looked up): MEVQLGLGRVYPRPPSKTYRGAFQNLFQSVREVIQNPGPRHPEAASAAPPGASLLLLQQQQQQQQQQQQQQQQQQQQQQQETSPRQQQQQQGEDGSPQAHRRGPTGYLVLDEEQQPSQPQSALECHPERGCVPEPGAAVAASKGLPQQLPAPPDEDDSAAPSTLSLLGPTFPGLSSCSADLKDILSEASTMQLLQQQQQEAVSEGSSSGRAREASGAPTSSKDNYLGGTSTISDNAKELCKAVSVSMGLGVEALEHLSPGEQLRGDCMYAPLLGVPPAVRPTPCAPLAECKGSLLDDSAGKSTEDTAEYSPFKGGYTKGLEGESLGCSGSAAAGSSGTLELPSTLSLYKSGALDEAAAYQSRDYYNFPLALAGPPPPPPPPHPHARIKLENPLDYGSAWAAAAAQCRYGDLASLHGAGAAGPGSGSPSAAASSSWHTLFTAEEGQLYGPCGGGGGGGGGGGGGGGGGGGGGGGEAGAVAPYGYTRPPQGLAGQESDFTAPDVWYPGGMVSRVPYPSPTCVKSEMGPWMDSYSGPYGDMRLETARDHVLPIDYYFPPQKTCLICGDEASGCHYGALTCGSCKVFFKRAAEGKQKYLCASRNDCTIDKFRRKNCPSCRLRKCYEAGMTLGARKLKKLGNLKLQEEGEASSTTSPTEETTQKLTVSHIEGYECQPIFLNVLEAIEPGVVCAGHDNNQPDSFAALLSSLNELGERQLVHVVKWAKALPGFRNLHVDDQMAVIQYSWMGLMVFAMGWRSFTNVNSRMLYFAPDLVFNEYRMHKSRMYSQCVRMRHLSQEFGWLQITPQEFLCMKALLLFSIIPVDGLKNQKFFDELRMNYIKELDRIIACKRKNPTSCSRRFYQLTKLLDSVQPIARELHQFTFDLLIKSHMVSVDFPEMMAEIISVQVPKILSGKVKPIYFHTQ

With `COP(=S)(OC)Oc1ccc([N+](=O)[O-])cc1Cl`, the Potency in experiment [1] and in experiment [8] was 48.6 µM (active) each time. Moreover, the Potency entry in experiment [2], in experiment [3], in experiment [4], in experiment [5] and in experiment [7] was “inactive” in each case. In addition, the molecule was classed as inactive in experiment [6].
Regarding `Cn1cc[n+](C)c1` (tested in a mixture with another compound), the Potency entry in experiment [1], in experiment [2], in experiment [4], in experiment [5], in experiment [7] and in experiment [8] was “inactive” throughout. Further, the molecule was called inactive in experiment [6].
`c1cc2ccc3cccc4ccc(c1)c2c34`: the Potency entry in experiment [1], in experiment [3], in experiment [7] and in experiment [8] was “inactive” in each case. The Potency in experiment [2] is 32.1 µM (active); in experiment [5], 64.1 µM (active).
On to `CC(C)(OO)c1ccccc1`, for which the Potency result in experiment [1], in experiment [2], in experiment [4], in experiment [5] and in experiment [8] was “inactive” each time. Also, the molecule was classed as inactive in experiment [6].
As to `O=C(O)C(F)(F)C(F)(F)C(F)(F)C(F)(F)C(F)(F)C(F)(F)C(F)(F)C(F)(F)C(F)(F)F`, the Potency entry in experiment [1], in experiment [4], in experiment [5], in experiment [7] and in experiment [8] was “inactive” throughout. In experiment [2], the Potency was 10.9 µM (active). The result in experiment [6] was inactive.
For the molecule `ClC=C(Cl)Cl`, the Potency entry in experiment [1], in experiment [2], in experiment [4], in experiment [5], in experiment [7] and in experiment [8] was “inactive” each time. The outcome in experiment [6] was inactive.
With `[CH3][Sn]([CH3])([Cl])[Cl]`, the Potency entry in experiment [1], in experiment [2] and in experiment [4] was “inactive” throughout.
Consider `CCCCCCCCCCOC(=O)c1ccccc1C(=O)OCCCCCCCCCC`, for which the Potency entry in experiment [1], in experiment [2], in experiment [3], in experiment [4], in experiment [5] and in experiment [7] was “inactive” throughout. For the same molecule, the Potency result in experiment [8] was “inactive”. The molecule was classed as inactive in experiment [6].
As to `CCCCN(N=O)C(=N)N[N+](=O)[O-]`, the Potency result in experiment [1], in experiment [2], in experiment [3], in experiment [4] and in experiment [8] was “inactive” in each case. In addition, the molecule was classed as inactive in experiment [6].
Take `NS(=O)(=O)C(F)(F)C(F)(F)C(F)(F)C(F)(F)C(F)(F)C(F)(F)C(F)(F)C(F)(F)F`: the Potency result in experiment [1], in experiment [3], in experiment [5], in experiment [7] and in experiment [8] was “inactive” throughout. Further, in experiment [2], the Potency is 68.6 µM (active). Also, the result in experiment [6] was inactive.
As for `O=C(CCl)c1ccc(Cl)cc1Cl`, the Potency entry in experiment [1] was “inactive and 29.8 µM (active)”; in experiment [2], 38.4 µM (active) and 18.8 µM (active). In addition, the Potency entry in experiment [3], in experiment [5] and in experiment [8] was “inactive” in each case. Also, in experiment [6], the call was inactive.
`C=CC[C@]1(O)CC[C@H]2[C@@H]3CCC4=CC(=O)CCC4=C3C=C[C@@]21C`: the Potency result in experiment [1], in experiment [2], in experiment [4] and in experiment [5] was “inactive” throughout. In addition, the call in experiment [6] was inactive.
On to `CCOC(=O)COc1cc(-c2nn(C)c(OC(F)F)c2Cl)c(F)cc1Cl`, for which the Potency result in experiment [1], in experiment [2], in experiment [3], in experiment [4] and in experiment [8] was “inactive” throughout. Moreover, the molecule was classed as inactive in experiment [6].
As for `Clc1cc(Cl)c(Cl)c(Cl)c1`, the Potency result in experiment [1], in experiment [2], in experiment [4], in experiment [5], in experiment [7] and in experiment [8] was “inactive” throughout. In experiment [6], the molecule was called inactive.
As to `CO/N=C(/C(=O)OC)c1ccccc1COc1ccccc1C`, the Potency in experiment [1] was 54.5 µM (active); in experiment [2] it was 15.4 µM (active). The Potency entry in experiment [3], in experiment [4], in experiment [5] and in experiment [8] was “inactive” throughout. Further, the outcome in experiment [6] was inactive.
For the molecule `O=S1(=O)OC(c2cc(Br)c(O)c(Br)c2)(c2cc(Br)c(O)c(Br)c2)c2ccccc21`, the Potency in experiment [1] was 25 µM (active); in experiment [2] it was 31.5 µM (active); in experiment [8] it was 22.3 µM (active). For the same molecule, the Potency result in experiment [3] and in experiment [5] was “inactive” in each case.
`O=C(CBr)c1ccccc1`: the Potency entry in experiment [1], in experiment [2], in experiment [4], in experiment [5], in experiment [7] and in experiment [8] was “inactive” each time. In addition, the outcome in experiment [6] was inactive.
With `C=CC(=O)OCC(C)O` (stereo unspecified), the Potency entry in experiment [1], in experiment [2], in experiment [4], in experiment [5] and in experiment [8] was “inactive” throughout. In addition, the outcome in experiment [6] was inactive.
For `CC1(C)CCC(Cc2ccc(Cl)cc2)C1(O)Cn1cncn1` (stereo unspecified), the Potency entry in experiment [5], in experiment [7] and in experiment [8] was “inactive” in each case. The result in experiment [6] was inactive.
`O=[N+]([O-])c1cc(C(F)(F)F)cc([N+](=O)[O-])c1Cl`: the values for the Potency in experiment [2] and in experiment [8] were 54.7 µM (active) and 30.8 µM (active), respectively. Besides, the Potency result in experiment [5] and in experiment [7] was “inactive” throughout. Moreover, the call in experiment [6] was inactive.
`CC(c1ccc(O)cc1)(c1ccc(O)cc1)c1ccc(O)cc1`: the Potency entry in experiment [5] and in experiment [8] was “inactive” in each case.
As to `C=COC(C)=O`, the Potency entry in experiment [1], in experiment [2], in experiment [4] and in experiment [8] was “inactive” throughout. Besides, the call in experiment [6] was inactive.
For `CCOS(C)(=O)=O`, the Potency entry in experiment [1], in experiment [2], in experiment [4] and in experiment [8] was “inactive” in each case. Besides, in experiment [6], the result was inactive.
On to `COCCOCCO`, for which the Potency entry in experiment [1], in experiment [4], in experiment [5], in experiment [7] and in experiment [8] was “inactive” throughout. Also, in experiment [6], the molecule was classed as inactive.
